Compound activity: PubChem, National Center for Advancing Translational Sciences (NCATS)
ClpP mod = qHTS Assay for Activators of ClpP; ATP-dependent Clp protease proteolytic subunit (Bacillus subtilis (strain 168)), P80244; purified B. subtilis ClpP, FRET peptide cleavage, 20 min; Potency, µM (titrated, usually from 57.5 µM); 340,000 tested, 1.9% active; AID 651965, 2013; active = well fitted falling curve with a large enough effect; inconclusive = small, poorly fitted or top-dose-only effect; inactive = no such curve, though single readings can be large or run the other way; note: the source files actives as falling curves though it sought activators and does not explain the sign; nearly all actives have a fitted effect of over 65% in size
Target sequence (P80244 whole entry, looked up): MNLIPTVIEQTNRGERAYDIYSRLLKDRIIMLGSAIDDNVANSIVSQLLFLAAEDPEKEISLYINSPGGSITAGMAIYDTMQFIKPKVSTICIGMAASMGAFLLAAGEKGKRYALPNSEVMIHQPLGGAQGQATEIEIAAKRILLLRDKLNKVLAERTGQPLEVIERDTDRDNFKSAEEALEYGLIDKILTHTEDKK
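Buffer: 100 mM Tris/HCl pH8, 100 mM KCl, 0.05% low protease BSA, 2.5% glycerol, 0.01% Tween-20. ClpP 10 microg/mL final; 20 min RT; delta FRET normalized to ADEP and DMSO controls.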
DRD3 antagonist = D3 dopamine receptor (human) antagonism. 360,000 tested, 2.5% active. P35462. D3R cells, DiscoveRx beta-arrestin luminescence, antagonist mode; active compounds read low. max response, negative = inhibition, %; in the data active = max response below about -50%; inconclusive = no clear call, values can overlap the other calls
Target sequence (P35462 whole entry, looked up): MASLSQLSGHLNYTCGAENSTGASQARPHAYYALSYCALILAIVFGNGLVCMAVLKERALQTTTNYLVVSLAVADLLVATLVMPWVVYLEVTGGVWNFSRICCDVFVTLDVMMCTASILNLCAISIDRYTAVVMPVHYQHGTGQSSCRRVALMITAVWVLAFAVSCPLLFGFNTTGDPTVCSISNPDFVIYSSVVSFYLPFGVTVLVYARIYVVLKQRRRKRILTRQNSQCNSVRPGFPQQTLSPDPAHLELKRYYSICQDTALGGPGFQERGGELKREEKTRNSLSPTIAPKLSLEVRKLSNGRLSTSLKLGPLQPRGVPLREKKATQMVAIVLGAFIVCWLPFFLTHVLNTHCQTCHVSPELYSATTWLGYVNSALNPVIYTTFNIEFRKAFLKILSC
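Cells plated overnight at 1500 cells/well, then exposed to library compounds with dopamine controls for 90 minutes at 37 degrees C. DiscoveRx reagent added for 30–60 minutes at room temperature; luminescence read, quantitative HTS format.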
TDP1 cell CPT = DT40-hTDP1 cell growth loss with CPT. Potency, µM (highest dose often 46.2 µM), hits mostly inhibitors. chicken DT40 Tdp1-/-;hTDP1 cells + 20 nM CPT, ATP luminescence, 48 h. AID 686979. 420,000 tested, 12% active; note: nearly all actives have a fitted effect of over 55% in size
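Cell growth measured by CellTiter-Glo luminescence after a minimum 48 h, 37 C compound exposure with 20 nM CPT in Tdp1-knockout DT40 cells stably expressing hTDP1, seeded 400/well; qHTS titration format.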
D3 ag = D3 dopamine receptor (human) agonism | P35462 | D3R DiscoveRx beta-arrestin cells, luminescence, 90 min | max activation, % | 410,000 tested, 0.58% active; in the data active = max activation above about 30%
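Cells at 1500/well, incubated overnight, then treated with pinned compounds (dopamine as control) for 90 min at 37 degrees C. DiscoveRx reagent added for 30 - 60 minutes at room temperature; luminescence read.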
TDP1 cell noCPT = qHTS for Inhibitors of human tyrosyl-DNA phosphodiesterase 1 (TDP1): qHTS in cells in absence of CPT | DT40 Tdp1-/- hTDP1 cells, no CPT, ATP luminescence, 48 h | 420,000 tested, 15% active | Potency, µM (series often up to 46.2 µM), usual class: inhibitors | AID 686978, 2013; note: nearly all actives have a fitted effect of over 55% in size
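Chicken DT40 Tdp1-/- cells complemented with human TDP1, screened without camptothecin (DMSO vehicle only), 400 cells/well. Compounds pin-transferred, cells incubated at 37 °C for at least 48 hr. Growth read as ATP-dependent luminescence (CellTiter-Glo, 30 min at RT).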
IL-1B inflam inh = blocks inflammasome-driven IL-1 beta release; THP-1 LPS/ATP IL-1B secretion, AlphaLISA, 16 h; active compounds read low; activity change, % at 57.5 µM; 360,000 tested, 4.7% active; AID 743279; in the data active = activity change below about -50%; inconclusive = mostly about -30% to -49%
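THP-1 cells pretreated 1 hr with compounds (up to 57.5 uM final), then stimulated with LPS (250 ng/mL final) plus ATP (1.25 mM final); secreted IL-1B measured by AlphaLISA after 16 hr, decreased signal indicating inhibition.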
A number is an active result; 0 = inactive; ? = inconclusive; - = no result shown; ! = not active in a repeat; [ ] = remark or other dose. Hits are enriched below; roughly 21% of the tested compounds scored in any of these assays. Unless noted, calls come from the whole dose curve; as a rule, active = well fitted inhibition curve with a large enough effect; inconclusive = small, poorly fitted or top-dose-only effect; inactive = flat fitted curve, though single readings scatter.

SMILES	ClpP mod	DRD3 antagonist	TDP1 cell CPT	D3 ag	TDP1 cell noCPT	IL-1B inflam inh
CCOC(=O)N1CCc2c(sc(NC(=O)C3COc4ccccc4O3)c2C(N)=O)C1 (configuration not stated)	0	0	?	0	?	0
CCCCN(C=O)c1c(CC)nc2c(OCc3ccc(Cl)cc3)cccn12	?	0	18µM	0	23µM	-51
O=C(NCc1ccc(F)cc1)C1CCCN(S(=O)(=O)c2ccc(-n3cnnn3)cc2)C1 (configuration not stated)	-	0	0	0	?	0
CC(CCc1ccc(O)cc1)NCc1ccc(Br)cc1 (configuration not stated)	0	0	11.6µM	80.0	16.4µM	0
COc1cc(C2C3=C(Nc4nc(N)[nH]c(=O)c42)c2ccccc2C3=O)ccc1O (configuration not stated)	-	0	0	0	0	0
Cc1ccc(NC(=O)C2Cc3ccccc3CN2C(=O)c2ccccc2)cc1Cl (configuration not stated)	0	0	0	0	?	0
C=CCNc1oc(-c2ccc(OCC)cc2)nc1C#N	0.794µM	0	?	0	?	0
COc1ccc2[nH]cc(/C=C/c3cc[n+](C)cc3)c2c1	0	0	?	0	5.2µM	0
C=CC(=O)O	-	-	0	0	0	-
O=C(O)CCn1cc(C(=O)O)c(-c2ccccc2)n1	0	0	0	0	0	0
CN(Cc1ccccc1)C(=O)c1[nH]cnc1C(=O)NCC(=O)OCc1ccccc1	0	0	0	0	0	0
Cc1[nH]nc2c1C(C(C)C)C(C#N)=C(N)O2 (configuration not stated)	0	?	?	0	?	-87
Cc1ccc2c(C)nc(Nc3nc(CSc4nnc(C)s4)cc(=O)[nH]3)nc2c1	0	0	11µM	0	20µM	?
CCN(CC)S(=O)(=O)c1ccc(N2CCOCC2)c(NC(=O)c2cccc3ccccc23)c1	0	0	26µM	0	16µM	?
Cc1nn(-c2ccc(F)cc2)c2nc(N)c(C#N)c(-c3cccs3)c12	0	0	23µM	0	13µM	0
CCOC(=O)c1c(-c2ccccc2)oc2ccc(O)c(CN3CCOCC3)c12	0	0	23µM	0	23µM	0
O=S1(=O)CC(N2CCSCC2)CN1Cc1cn(Cc2ccc(Cl)cc2)nn1 (configuration not stated)	0	0	0	0	0	0
Cc1cnc(NC(=O)c2ccc3ncsc3c2)s1	0	0	0	0	?	0
Cc1ccc(C(=O)NCC2(c3ccccc3)CCCC2)cc1	0	0	11.6µM	0	11.6µM	0
NS(=O)(=O)c1ccc(N2CCN(CCOc3ccc(Cl)cc3)CC2)nc1	-	0	?	36	15µM	0
O=C(Nc1ccc(N2CCCC2)cc1)c1ccccc1F	0	0	10.3µM	0	?	0
COc1ccc(CNC(=O)CCCN2C(=O)COc3ccc(C)cc32)cc1	0	-	?	0	0	-
O=S(=O)(/N=C(/Nc1ccc(Cl)c(S(=O)(=O)Nc2ccccc2Cl)c1)c1ccc(F)cc1)c1ccccc1	-	?	0	0	0	-75!
O=C(NC1CCC(O)CC1)c1ccc(-c2ccc([N+](=O)[O-])cc2)o1 (configuration not stated)	0	0	16µM	0	16µM	0
Cc1cc(C)n(-c2ccc(C(=O)N3CCN(S(=O)(=O)c4cccc(Br)c4)CC3)cc2)n1	0	0	21µM	0	21µM	0
SMILES	ClpP mod	DRD3 antagonist	TDP1 cell CPT	D3 ag	TDP1 cell noCPT	IL-1B inflam inh
Cc1nc(CNC(=O)CC2C(=O)NCCN2Cc2ccoc2)nc2c1CCCC2 (configuration not stated)	0	0	0	0	0	0
CN(Cc1c(F)cccc1Cl)C(=O)C1=CC=CN2CCS(=O)(=O)N=C12	0	0	0	0	0	0
ClC(/C=N/n1cnnc1)=C/c1ccccc1	-	?	15µM	0	1.8µM	-94
Fc1cccc(F)c1/C=N/NC(=S)Nc1cccnc1	-	0	?	0	0	0
O=C(c1ccco1)N1CCN(c2ncnc3sc4c(c23)CCC4)CC1	0	0	?	0	20µM	0
COc1ccc(CCNC(=O)Cc2ccc(NC(=O)N3CCSc4ncccc43)cc2)cc1OC	0	-	0	0	?	-
CC(C)=NOc1cc(NC(=O)CCl)cc([N+](=O)[O-])c1	0	?	3.7µM	0	4.1µM	-100
CCOC(=O)c1cnc2c(Cl)cc(Cl)cc2c1NCCCN1CCOCC1	0	0	0	0	?	0
CCSC(=O)N=Nc1ccc(O)cc1	0	0	14.6µM	0	11.6µM	0
CCOC(=O)C1CCN(C2=NC(=O)/C(=C/c3ccc(OC)c(OC)c3)S2)CC1	0	0	0	0	?	0
COc1ccc(C(=O)OCC(=O)Nc2ccc(Cl)c(C(F)(F)F)c2)c(OC)c1OC	0	0	21µM	0	21µM	0
CCN(CC)C(=O)c1cc(S(=O)(=O)N2CCCCC2)c[nH]1	0	0	?	0	?	0
COc1ccc(C2(O)CC3CCC(C2)N3c2nc(C)cc(C)c2C#N)cc1 (configuration not stated)	28.2µM	0	0	0	0	0
Cc1nc2ccccc2c2oc(C(=O)N3CCN(C4CCCCC4)CC3)cc12	0	0	21µM	0	12µM	0
O=C1C[C@@H]2c3c(cccc3CN1Cc1ccccc1F)C[C@@H](O)[C@H]2O	0	0	0	49.1	0	0
CCn1cc(/C=C(\NC(=O)c2ccccc2)C(=O)N2CCOCC2)c2ccccc21	0	0	0	0	0	0
COc1ccc(N2CCN(C(=O)c3cc4c(=O)oc5ccc(C)cc5c4s3)CC2)cc1	0	-	0	0	0	-
O=[N+]([O-])c1ccccc1-c1ccc(CN2CCN(c3ccccc3)CC2)o1	-	-57.7	0	0	0	0
